Shown is part of a subset that was picked to be rich in hits.
ROC1-CUL1 inh = blocks human RBX1-Cullin-1 di-ubiquitin formation | P62877+Q13616 | in vitro K48 di-Ub FRET, acceptor:donor ratio, 45 min | inhibition, % at 10 µM | 140,000 tested, 0.6% active | AID 1347404; in the data active = inhibition above about 25%
Target sequence (P62877 whole entry, looked up): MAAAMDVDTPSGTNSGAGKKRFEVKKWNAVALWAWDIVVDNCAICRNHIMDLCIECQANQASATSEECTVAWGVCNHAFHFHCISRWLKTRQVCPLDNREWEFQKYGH
Target sequence (Q13616 whole entry, looked up): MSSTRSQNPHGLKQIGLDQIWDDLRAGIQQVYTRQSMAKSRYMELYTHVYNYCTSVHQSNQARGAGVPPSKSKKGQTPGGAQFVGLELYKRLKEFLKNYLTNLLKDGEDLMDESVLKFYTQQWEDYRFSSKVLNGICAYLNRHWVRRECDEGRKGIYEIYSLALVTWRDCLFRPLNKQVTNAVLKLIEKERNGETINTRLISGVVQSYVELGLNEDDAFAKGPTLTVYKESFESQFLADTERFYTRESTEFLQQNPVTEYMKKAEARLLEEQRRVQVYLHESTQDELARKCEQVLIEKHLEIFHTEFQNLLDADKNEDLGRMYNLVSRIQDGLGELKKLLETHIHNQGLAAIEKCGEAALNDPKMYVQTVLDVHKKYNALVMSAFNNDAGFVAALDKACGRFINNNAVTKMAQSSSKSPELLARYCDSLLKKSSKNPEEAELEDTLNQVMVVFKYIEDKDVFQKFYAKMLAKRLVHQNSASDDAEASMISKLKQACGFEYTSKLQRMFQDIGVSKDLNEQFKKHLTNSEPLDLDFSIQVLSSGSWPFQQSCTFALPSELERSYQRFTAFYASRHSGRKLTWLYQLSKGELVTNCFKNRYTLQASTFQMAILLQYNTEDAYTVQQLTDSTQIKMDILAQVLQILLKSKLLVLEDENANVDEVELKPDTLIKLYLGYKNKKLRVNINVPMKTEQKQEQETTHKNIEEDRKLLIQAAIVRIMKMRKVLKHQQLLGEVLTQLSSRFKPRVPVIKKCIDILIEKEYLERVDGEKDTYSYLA
* = called active by the depositor.

SMILES	ROC1-CUL1 inh
COc1cccc(C(C2C(=O)Oc3ccc(C)cc3C2=O)C2C(=O)Oc3ccc(C)cc3C2=O)c1 (stereo unspecified)	-6
O=C(Nc1ccc(Oc2ccccc2)nc1)C1CCN(Cc2ccccn2)CC1	-8
CCOc1cc(/C=C2\SC(=Nc3cccc(C(=O)O)c3)NC2=O)c(Br)cc1OCC(=O)Nc1ccc(C)cc1	97*
O=C(O)c1cc(Nc2c([N+](=O)[O-])cc3c4c(cccc24)C(=O)OC3=O)ccc1O	27*
COC(=O)c1c(C)sc(-c2c(-c3cccc(OC)c3)[nH]c3c2c(=O)[nH]c(=O)n3C)c1O	24
CC(C)(C)c1[nH]nc2c1C1(C(=O)Nc3ccccc31)C(C#N)C(=N)O2 (stereo unspecified)	-10
CC1(N2CCCCC2)C(=O)c2ccccc2C1=O	1
COC(=O)c1cccc(-c2ccc(/C=C3/C(=O)NN(c4ccc(C)c(C)c4)C3=O)o2)c1	4
COc1ccc(/C=N/OC(=O)c2ccccc2)cc1	4
Cc1cc(/C=C2\SC(=Nc3ccc(F)cc3)NC2=O)c(C)n1-c1ccc(S(N)(=O)=O)cc1	-5
COc1cc(/C=C2\C(=O)NN(c3ccccc3)C2=O)cc(Br)c1OCCCOc1ccc(Cl)cc1	55*
Cc1c(C(=O)NCc2ccccc2Cl)oc2ccccc12	6
CCOc1c(Cl)cc(C(=O)Nc2ccccc2C(F)(F)F)cc1Cl	3
COc1cc(C)c(CC2=NC(=S)N(c3ccc(Cl)cc3)C2=O)cc1C(C)C	8
Cc1nsc2nc3c(F)c(F)c(N[C@@H](C)c4ccccc4)c(F)c3cc12	9
C#CCOc1ccc(/C=C2\C(=O)N(c3cccc(F)c3)N=C2C)cc1OC	31*
O=C1C=C(c2ccncc2)N(c2ccc(Cl)cc2)C(=O)C1Cc1ccccc1 (stereo unspecified)	-1
Cc1nc(CNC(=O)CCC2(Cc3ccc(Cl)cc3)CCC(=O)N2)cs1 (stereo unspecified)	4
CCc1c(C)[nH]n(-c2nc3ccccc3s2)c1=O	6
CC1=NC(=S)C(C#N)=C(C(F)(F)F)C1	-1
CN1C(=O)C2(NN=C(c3cccc4ccccc34)S2)c2ccccc21 (stereo unspecified)	-1
CCCCCCCCCOc1ccc(C#CC(=O)O)cc1	99*
O=S(=O)(Nc1cc(Sc2ncn[nH]2)c(O)c2ccccc12)c1ccc2ccccc2c1	84*
CCOC(=O)NC(N=C1C(=O)N(c2ccccc2)N(C)C1C)(C(F)(F)F)C(F)(F)F (stereo unspecified)	0
N=C1/C(=C/c2cccc(OC(=O)c3ccc(F)cc3)c2)C(=O)N=C2SC(c3cccs3)=NN12	28*
SMILES	ROC1-CUL1 inh
Cc1cc(Cl)ccc1OCCCCCN1CCNCC1	-4
C=CCOc1ccc(Br)cc1/C=C1/SC(=O)NC1=O	-11
CCOC(=O)c1c(N2CCOC2=O)sc2c1CCCC2	0
O=C(O)c1ccc(Cl)c(-c2ccc(/C=N/Nc3ccccc3)o2)c1	2
Fc1ccc(/C=C/CNC2CCCN(c3ncccn3)C2)cc1 (stereo unspecified)	5
CN(C)c1cc(N/N=C/c2ccc(OCc3ccc(F)cc3)cc2)nc(N(C)C)n1	-5
NC(=O)c1cc2ccccc2oc1=Nc1ccccc1Br	-4
O=C1NC(=S)N(c2ccccc2)C(=O)/C1=C\c1ccc(-c2ccc(F)cc2)o1	2
C=CCN1C(=O)/C(=C/c2ccc(-c3cccc(C(F)(F)F)c3)o2)C(=O)NC1=S	103*
CCOC(=O)C1=C(C)OC(=N)C(C#N)C1c1ccc(Cl)cc1Cl (stereo unspecified)	0
CC1C(=NC(=O)/C=C/c2cccs2)C(=O)N(c2ccccc2)N1C (stereo unspecified)	1
Cc1ccc(C(=O)Nc2nnc(Cc3cccs3)s2)cc1	2
Cc1ccc(/C=N/NC(=O)CSc2nnc(-c3ccc(Br)cc3)n2C)cc1	-1
CCc1ccccc1N=CCC(=O)c1ccc(Br)cc1	7
O=C(CSCC(=O)Nc1cc(C(F)(F)F)ccc1Cl)Nc1cc(C(F)(F)F)ccc1Cl	-5
CCOC(=O)/C(C#N)=N/Nc1ccc2[nH]c(=O)[nH]c2c1	-2
O=C(/C=C/c1ccco1)CCN1CCCCC1	16
CN1C(=O)C2C(=NC3=C(C(=O)c4ccccc43)C2c2ccc(C(F)(F)F)cc2)N(C)C1=O (stereo unspecified)	-7
O=C1C(Cl)=CC(=NS(=O)(=O)c2cccs2)c2ccccc21	41*
COc1cc(/C=C2/C(=O)NN(c3ccc(C)c(C)c3)C2=O)cc(Br)c1OC(C)=O	31*
CCS(=O)(=O)Nc1cc(C(=O)NCC(C)Oc2cccnc2)c2c(c1)nc(-c1ccccc1)n2C (stereo unspecified)	4
CCCCCCN1C(=O)/C(=C/c2cc(OC)c(OC)c(OC)c2)N(C)C1=S	3
COC(=O)c1c(C)sc(-c2c(-c3ccc4c(c3)OCCO4)[nH]c3c2c(=O)[nH]c(=O)n3C)c1O	27*
CCOC(=O)c1oc2nc(-c3ccccc3)cc(-c3ccccc3)c2c1NC(=O)Nc1cccc(Cl)c1	-9
COc1cc(/C=C2\C(=O)NN(c3ccccc3)C2=O)ccc1OCCOCCOc1ccccc1C	3
O=C(NC12CC3CC(CC(C3)C1)C2)c1nc(-c2ccccc2)nnc1-c1ccc(Cl)cc1	4
N#Cc1c(Cl)nc(NCCCN2CCOCC2)c2c1CN(Cc1ccccc1)CC2	1
O=C(Nc1sc2c(c1C(=O)O)CCCCC2)c1ccccc1	2
C/C(=N\N1CCN(C2c3ccccc3-c3ccccc32)CC1)c1ccc(F)cc1	1
Cc1ccnc(NC(=O)c2ccc(Cl)cc2Cl)c1	6
